# Screening results as filed in PubChem.
# A selection: hits, their analogues and other compounds. The true share with any hit is near 9.3%.
# Vaccinia Venus: qHTS for Stage-Specific Inhibitors of Vaccinia Orthopoxvirus: Venus Reporter Primary qHTS; Vaccinia virus Venus reporter expression, fluorescence; Potency, µM (titrated, usually from 36.5 µM), inactives show at the top dose activity change, negative = inhibition, usual class: inhibitors; hit rate 0.46% among 330,000; AID 720580, 2013; calls by dose curve; tested in A549 cells; note: potency is the fitted concentration of half-maximal effect; nearly all actives have a fitted effect of over 30% in size
# FMDV antiviral: High Throughput Screening for Foot and Mouth Disease Virus Antivirals; FMDV antiviral cell-based qHTS; Potency, µM (titrated, usually from 57.9 µM), for the others: at the top dose activity change, negative = inhibition, most hits filed as inhibitors; hit rate 1.2% among 410,000; AID 1159524, 2015; calls by dose curve; tested in HEK293T cells; note: read-out not given here; potency is the fitted concentration of half-maximal effect; nearly all actives have a fitted effect of over 45% in size
# Sm TGR block: qHTS Assay for the Inhibitors of Schistosoma Mansoni Peroxiredoxins; Schistosoma mansoni thioredoxin glutathione reductase (TGR), Q962Y6; purified TGR, DTNB reduction, TNB absorbance 405 nm; Potency, µM (highest dose often 114 µM), inactives show at the top dose activity change, negative = inhibition, actives largely listed as inhibitors; hit rate 3% among 360,000; AID 485364, 2010; note: potency is the fitted concentration of half-maximal effect; nearly all actives have a fitted effect of over 60% in size
#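 TGR 20 nM + NADPH 100 uM (dispensed conc.), cpd preinc 15 min RT; start with NADPH (500 uM addition) then DTNB (15 mM addition). Kinetic TNB absorbance, 405 nm filter. Four-parameter Hill fit across titration.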
# HCMV antiviral: qHTS Assay for inhibitors of the human cytomegalovirus (HCMV); HFF cells, HCMV-luciferase reporter, 72 h; active compounds read low; activity change, negative = inhibition, % at 57.5 µM; hit rate 4.5% among 410,000; AID 1259415, 2018; in the data active = activity change below about -60%; inconclusive = no clear call, values can overlap the other calls; inactive = above about -39%
#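 Human foreskin fibroblasts infected with luciferase-reporter HCMV at MOI 1 PFU/cell, compounds at two doses. Luciferase measured 72 h post infection; normalized to buffer-only basal and Salinomycin (10uM) controls.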
# HCV inh: qHTS Assay for Inhibitors of Hepatitis C Virus (HCV) | AID 651820, 2012 | Huh7.5.1 HCVcc-Cre infection, luciferase reporter, 44 h | Potency, µM (doses to about 41.8 µM), without a hit: top-dose activity change, negative = inhibition, actives largely listed as inhibitors | hit rate 3.4% among 340,000; note: potency is the fitted concentration of half-maximal effect
#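 Infectious HCVcc-Cre (~0.5 moi) was added to cells just after compound, with cells seeded 4 h earlier at 1,000 per well. Luciferase activity after 44 h culture reported infection; substrate was incubated 15 min at room temperature before reading.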
# VACV mCherry inh: qHTS for Stage-Specific Inhibitors of Vaccinia Orthopoxvirus: mCherry Reporter Primary qHTS. Vaccinia virus mCherry reporter infection, fluorescence. Potency, µM (doses to about 36.5 µM), for the others: top-dose activity change, negative = inhibition, actives largely listed as inhibitors. hit rate 0.63% among 310,000. AID 720579, 2013; calls by dose curve; tested in A549 cells; note: potency is the fitted concentration of half-maximal effect; nearly all actives have a fitted effect of over 35% in size
# * = called active by the depositor; i = inactive; u = inconclusive; x = not tested or not shown; [ ] = dose if it differs, or a comment. Unless noted, calls come from the whole dose curve; as a rule, active = well fitted curve in the direction sought with a large enough effect; inconclusive = small, poorly fitted or top-dose-only effect, or another doubt; inactive = no such curve, though single readings can be large; an effect the other way counts as inactive or inconclusive. % is set by controls: 0 for no effect and ±100 for the full control effect.
SMILES,Vaccinia Venus,FMDV antiviral,Sm TGR block,HCMV antiviral,HCV inh,VACV mCherry inh
COc1ccc(OC)c(S(=O)(=O)Nc2cccc3ccccc23)c1,-11%,63%,x,60,-24%,-14%
CCc1ccc(OCCNc2cc(N3CCNC(C)C3)ccc2[N+](=O)[O-])cc1 (stereo unspecified),x,-8%,-2%,-3,14µM*,x
Cc1ccc2c(c1)[C@H]1[C@H](CO2)[C@H](c2ccccc2)[C@]2(C)C(=O)Nc3ccc(Cl)cc3C(=O)N12,u,-23%,x,-33,u,-24%
CCCOc1ccc(CNC(=O)CCC(=O)n2ncc3cc(C)ccc32)cc1,-26%,-22%,-1%,-4,4%,-4%
C=CCNc1nc(-c2cccc(OC)c2O)nc2ccccc12,x,-8%,-4%,11,16µM*,x
CCCN(CC(=O)Nc1ccccc1C)C(=O)C1CC(=O)N(Cc2ccccc2)C1 (stereo unspecified),-14%,16%,-11%,-98*,-3%,-15%
CC(=O)c1cccc(NC(=O)c2ccc(N(C)S(C)(=O)=O)cc2)c1,u,-10%,-2%,54,u,x
O=C(O)/C=C/C(=O)NCc1ccccc1,-3%,-15%,50µM*,12,16%,-7%
C=C1CC[C@@H]2[C@](C)(CO)[C@H](O)CC[C@@]2(C)[C@@H]1/C=C/C1=CCOC1=O,x,u,40µM*,u,u,x
CCCN(CC1CC1)c1nc(N)c2c(N)nc(OC)cc2c1C#N,u,u,-10%,-14,-13%,11µM*
Cc1ccc(Oc2nc3ccccc3n3cccc23)cc1,-21%,-26%,-3%,-25,7.9µM*,x
COc1ccccc1-c1cc(NC=O)c2ncc(-c3cccc(C(C)=O)c3)n2c1,u,-27%,x,59,x,7.9µM*
O=C(Nc1ccc(Oc2cccnc2)cc1)C1CCN(Cc2ccccc2)CC1,-16%,0%,-17%,-5,-27%,-2%
COC(=O)[C@H](Cc1ccccc1)NS(=O)(=O)N[C@@H](Cc1ccccc1)C(=O)OC,0%,19%,0%,-62*,11%,i
O=C(c1ccco1)N1CCN(C(=O)c2cc(-c3ccccn3)nc3ccccc23)CC1,-2%,0%,35µM*,53,0%,-10%
CC1CC(C)CN(c2nc3c(c(=O)n(C)c(=O)n3C)n2CCSc2nc3ccccc3o2)C1 (stereo unspecified),4%,-30%,x,18,9%,8%
NS(=O)(=O)c1ccc(NS(=O)(=O)c2ccc(NC(=S)Nc3ccccc3)cc2)cc1,-4%,13%,u,-22,10%,i
CCOc1ccc2nc(N3CCCC(C(=O)NCCCN4CCCCC4)C3)sc2c1 (stereo unspecified),x,8%,-9%,0,u,x
Cc1ccc(Cn2c(N3CCCCCC3)nc3c2c(=O)[nH]c(=O)n3C)cc1,u,-2%,2%,-11,-21%,x
O=C(NC1CCCC1)c1ccc(CS(=O)Cc2ccc(Cl)cc2)o1 (stereo unspecified),x,6%,u,16,0%,x
COC(=O)C1=C(c2ccc(-c3ccccc3)c(F)c2)C[C@@H]2CC[C@H]1N2C(=O)NCCOc1ccccc1,u,u,2%,40,13µM*,-2%
Cc1ncc(CO)c2c1Oc1nc(-c3ccccc3)nc(SCC(=O)Nc3cccc(O)c3)c1C2,x,-14%,-13%,-3,u,x
O=C(CCCCCNC(=O)N1CCn2c1nc1ccccc12)NCc1ccc(Cl)cc1,x,-21%,-1%,44,-12%,x
N/C(=N\OC(=O)c1ccccc1)c1ccccn1,-5%,10µM*,2%,0,14%,i
Cc1ccccc1Nc1cc(C(=O)NC2CCCCC2)c2ccccc2n1,-11%,7%,5%,-9,x,-12%
CC(C)(C)OC(=O)NCCCCc1cn(CC(=O)N2CCN(C(=O)OC(C)(C)C)CC2)nn1,-10%,-24%,-9%,-80*,-2%[8.37 µM],-22%
Cc1ccc(NC(=O)/C(=C/c2cccc([N+](=O)[O-])c2)NC(=O)C2CCCCC2)c(C)c1,-5%,x,8%,-96*,-7%,u
O=C(Cn1ccc2ccccc2c1=O)NCCC(=O)Nc1ccc(F)cc1F,-6%,-19%,6%,0,19%,-16%
